Screens from PubChem BioAssay.
Hits are enriched below; roughly 4.1% of the tested compounds scored in any of these assays.
hgDAF-12 ag: hgDAF-12 agonism, primary luciferase screen; AID 687014; HEK293 GAL4-hgDAF12 UAS-luciferase reporter, agonist luminescence; normalized to butyrate control; 1.8% of 370,000 active; activation, % at 6.8 µM;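 active means activation above a cutoff set at the mean of all screened compounds plus 3 SD, cut at about 10% in these data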
DAX1 inh-1: DAX1 (NR0B1) inhibition, primary screen; HEK293T StAR-luciferase reporter, SF-1/DAX-1 repression relief; inhibition, % at 6.8 µM; 1.1% of 370,000 active;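 active means inhibition above the mean over all tested compounds plus 3 SD, cut at about 3.6% in these data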;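 further: higher inhibition means more luminescence from relief of DAX-1 repression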
ssDAF-12 act: activators of S. stercoralis DAF-12 nuclear receptor. HEK293 ssDAF-12/GRIP1 lit1-tk-luc reporter, luminescence; % of 3 µM dafachronic acid response. 1% of 370,000 active. activation, % at 6.8 µM. AID 652126;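 active means activation above the mean over all tested compounds plus 3 SD, cut at about 0.9% in these data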
hcDAF12 agonist: activates DAF-12 receptor from parasite H. contortus; HEK293 hcDAF-12 lit1-tk-luc reporter, luminescence; 0% DMSO, 100% Δ7-dafachronic acid; activation, % at 6.8 µM; 1.4% of 370,000 active; AID 652067;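 active means activation above the mean of all tested compounds plus 3 SD, cut at about 5.5% in these data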
DAX1 inh-2: inhibits human nuclear receptor DAX1 | HEK293 Gal4-DAX1 luciferase reporter, luminescence | inhibition, % at 6.75 µM | 0.99% of 340,000 active | AID 504766;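 active means inhibition above the mean over all tested compounds plus 3 SD, cut at about 4.2% in these data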;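 further: inhibition shows as a rise in luminescence from relieved DAX1 repression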
Target sequence (P51843 207-470 limits assumed): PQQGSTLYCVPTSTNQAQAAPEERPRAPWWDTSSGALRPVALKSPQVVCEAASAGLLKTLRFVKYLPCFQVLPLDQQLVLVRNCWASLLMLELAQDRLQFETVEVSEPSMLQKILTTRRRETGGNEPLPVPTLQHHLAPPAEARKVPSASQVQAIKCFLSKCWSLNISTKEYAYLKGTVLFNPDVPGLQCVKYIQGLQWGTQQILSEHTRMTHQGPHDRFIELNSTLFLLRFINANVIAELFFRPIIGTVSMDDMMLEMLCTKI
Hits are given with their value; n = inactive; x = no result given; ! = not confirmed by another sample.

SMILES	hgDAF-12 ag	DAX1 inh-1	ssDAF-12 act	hcDAF12 agonist	DAX1 inh-2
CN1CCN(C(=O)CSc2ccc(Cl)cc2)CC1	n	n	n	n	4.6
Cc1ccc2nc(-c3cccnc3)oc2c1	n	n	n	n	n
CS(=O)(=O)Nc1ccc(C2=NN(S(C)(=O)=O)C(c3ccc4c(c3)OCO4)C2)cc1 (stereo not given)	11	n	n	n	n
CCOC(=O)c1ccc(NC(=O)N2CCCCC2)cc1	x	x	x	x	n
O=C(COC(=O)COc1cccc(C(F)(F)F)c1)Nc1ccc(N2CCOCC2)cc1	n	n	n	6.1	n
Cc1cc(NC(=O)c2ccoc2C)ccc1Br	n	3.7	n	n	n
O=P(c1ccccc1)(c1ccccc1)c1cnc2ccccn12	n	x	n	n	x
COc1ccc2c3c([nH]c2c1)[C@]1(NCC3)C(=O)N(C)c2ccc(Cl)cc21	n	n	n	n	x
FC(F)(F)c1ccccc1CN1CCCc2nc(-c3ccc(Br)cc3)ccc21	n	n	2.6	n	x
O=C1C2CCCN2C(c2ccc(F)cc2)N1c1cccc(Cl)c1 (stereo not given)	n	n	n	6.4	n
Cc1cn(CCC(=O)Nc2ccccc2N2CCOCC2)c2ccccc12	n	n	n	6.0	6.8
COC(=O)c1cc(S(=O)(=O)N2CCN(c3cccc(C(F)(F)F)c3)CC2)cn1C	n	n	n	n	x
COc1ccc(/C(N)=N/OC(=O)c2ccco2)cc1	11	3.9	n	n	n
COc1ccc(CCNC(=O)c2cccnc2Cl)cc1OC	n	n	n	n	6.3
Cc1nc(N2CCN(c3ccccn3)CC2)c2c(C)c(C(=O)Nc3ccccc3F)sc2n1	n	n	n	n	5.3
Cc1ccc(SCC(=O)NCCc2ccccc2)cc1	n	n	1.7	n	n
Cc1cccc(Cn2cc(COC(=O)N3CCOCC3)nn2)c1	n	n	n	n	x
CC(=O)c1cccc(NC(=O)C2CCCC2)c1	n	n	n	n	n
O=C(NCCN1CCOCC1)c1ccc(CS(=O)(=O)c2c(Cl)cccc2Cl)o1	n	n	n	n	7.2
O=C(CSc1nc2scc(-c3ccccc3)c2c(=O)[nH]1)NC1CCCCC1	n	n	n	n	x
O=C(NCc1ccco1)Nc1c(Cl)cc(Cl)cc1Cl	n	n	n	n	x
O=C(OCC(=O)N1CCc2ccccc2C1)c1ccc(F)cc1Cl	11	n	n	n	n
COC(=O)CN1C(=O)C(O)(CC(=O)c2ccc(Br)cc2)c2ccccc21 (stereo not given)	n	n	n	n	n
Cc1ccccc1NS(=O)(=O)c1nnc(NC(=O)c2ccccc2C)s1	n	n	n	6.2	n
CN1CCN(C(=S)NCCc2ccccc2)CC1	13	n	n	n	n
SMILES	hgDAF-12 ag	DAX1 inh-1	ssDAF-12 act	hcDAF12 agonist	DAX1 inh-2
CCOC(=O)Cc1c(C)nc(SC)[nH]c1=O	11	n	n	n	n
Cc1c(C(=O)Nc2nc3ccccc3[nH]2)cccc1[N+](=O)[O-]	n	n	1.5	n	n
CCCN(CCC)CC(O)Cn1cc(/C=C/C(=O)c2ccccc2)c2ccccc21 (stereo not given)	n	n	n	n	n
O=C(Nc1cc(C(F)(F)F)ccc1N1CCOCC1)c1cccs1	n	n	n	n	4.6
CCOC(=O)N(C)[C@H]1C[C@H]2c3[nH]c4ccccc4c3CCN2C(=O)[C@H]1[C@H](C)O	n	n	n	n	x
O=C(NCCc1ccccc1)c1c[nH]c2c(F)cccc2c1=O	n	n	n	5.6	n
COc1ccc(C(=O)Nc2nc3cc(OC)c(OC)cc3c(=O)[nH]2)cc1	n	n	n	n	n
CC(C)NC(=O)N[C@@H]1C[C@@H]2O[C@@H](CO)CC[C@@H]2O[C@@H]1CCc1ccc(-c2ccccc2F)cc1	n	n	n	n	x
Cc1ccc(NC(=S)NNC(=O)CSc2nnc(SCc3cccc4ccccc34)s2)cc1	n	n	n	n	x
COc1ccccc1NC(=S)N1CCC(C(=O)c2ccc(F)cc2)CC1	n	n	n	n	5.6
COC(=O)[C@]12C[C@H](CC(=O)N3CCOCC3)C(=O)N(Cc3cccc4ccccc34)C1=C[C@H](COCc1ccccc1)O[C@@H]2C	n	n	n	n	x
COC(=O)[C@]12C[C@H](CC(=O)N3CCCCC3)C(=O)N(CCc3ccc(OC)c(OC)c3)C1=C[C@H](C1CCCC1)O[C@@H]2C	n	n	n	n	x
CCOC(=O)Nc1ccc2c(C)cc(=O)oc2c1	11	n	n	n	n
Cc1ccc(OCc2nc(-c3ccccc3)no2)c(C)c1	n	n	n	n	n
CCOC(=O)C1=C(C)NC(C)=C(C(=O)OCC)C1/C=C/c1ccccc1OC	n	n	n	n	6.4
Clc1ccccc1OCCCn1ccnc1	n	n	1.4	n	n
CCOC(=O)[C@]12CCCCC/C=C\1N(CCc1ccc(Cl)cc1)C(=O)[C@H]2CC(=O)NCCc1ccccc1OC	n	n	n	n	x
Nc1nc(Cl)nc2ncn(Cc3ccccc3)c12	11	n	n	n	n
N#CCCN1CCC(N)=NC1=NC#N	n	n	n	n	x
N/C(=N\OC(=O)COc1ccc2ccccc2c1Br)c1ccccn1	n	n	n	n	n
O=C(NC1CCCCN(Cc2cccc(F)c2)C1=O)c1ccc(-c2ccccc2)cc1 (stereo not given)	n	n	n	n	x
CCC(=O)Nc1nc2ccc(S(C)(=O)=O)cc2s1	n	n	n	n	n
CCN1C(=S)SC(=O)C1=C1C=C(C)N(Cc2ccco2)C(C)=C1	12	n	n	6.5	n
Nc1nnc(-c2ccccc2F)s1	n	n	n	n	x
COC(=O)[C@]12C[C@H](CC(=O)NCCCN3CCCC3=O)C(=O)N(Cc3cccc4ccccc34)C1=C[C@H](C1CCCC1)O[C@@H]2C	n	n	n	n	x
SMILES	hgDAF-12 ag	DAX1 inh-1	ssDAF-12 act	hcDAF12 agonist	DAX1 inh-2
O=C(COC(=O)c1ccc2c(c1)OCCO2)Nc1ccc(F)cc1F	n	n	n	n	n
CCN(CC)CCCNc1ccc(-c2nnc(-c3ccc(OCC(C)C)cc3)o2)cn1	n	n	n	n	n
COc1cccc(/C=N/n2c(=O)[nH]c3ccccc32)c1OC	n	n	n	n	4.9
Cc1c(-n2c(O)c(C3=c4ccccc4=NC3=O)sc2=O)c(=O)n(-c2ccccc2)n1C	n	n	1.1	n	n
O=C(Nc1nncs1)c1cc2c(s1)CCC2	12	n	n	n	n
CCOc1cc(C2NN=C(c3ccccc3)S2)ccc1OCc1ccc(F)cc1 (stereo not given)	12	n	1.1	n	n
CCC(CC)NC(=O)O[C@H]1CC[C@@]23CCCN2C(=O)CCC[C@H]3C1	n	x	n	n	x
CC(C)(C)c1ccc(-c2nnc(SCC3CCCCO3)n2-c2ccc(Cl)cc2)cc1 (stereo not given)	n	n	n	n	x
